Laboratory results: PubChem BioAssay (EPA / NIEHS)
Calls of active or inactive are those of the source. How the source made its calls: active means hit-call score of the fitted dose curve at least 0.9, where 1 is the maximum; inactive means score below 0.9.

What was measured:
[1] = ATG_CRE_CIS: Attagene CIS-FACTORIAL HepG2 Assay for human cAMP Responsive Element (CRE) binding protein 3 (AID 2282926); conditions: HepG2 CRE cis-reporter, Attagene multiplexed mRNA; actives raise or lower the signal
Outline: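 Human liver HepG2, transient MRTU transfection, 24 h compound exposure. Total RNA → oligo(dT) RT → PCR → 6-FAM primer extension → HpaI cut → CE. Activity called both directions vs DMSO.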

[2] = target: CCAAT/enhancer-binding protein beta (Homo sapiens) (UniProt P17676); assay: ATG_C_EBP_CIS: Attagene CIS-FACTORIAL HepG2 Assay for human CCAAT/Enhancer Binding Protein (C/EBP) beta (AID 2282927); conditions: HepG2 Attagene cis-factorial transcription factor reporter; actives raise or lower the signal
Sequence of CCAAT/enhancer-binding protein beta (Homo sapiens) (P17676 whole entry, looked up): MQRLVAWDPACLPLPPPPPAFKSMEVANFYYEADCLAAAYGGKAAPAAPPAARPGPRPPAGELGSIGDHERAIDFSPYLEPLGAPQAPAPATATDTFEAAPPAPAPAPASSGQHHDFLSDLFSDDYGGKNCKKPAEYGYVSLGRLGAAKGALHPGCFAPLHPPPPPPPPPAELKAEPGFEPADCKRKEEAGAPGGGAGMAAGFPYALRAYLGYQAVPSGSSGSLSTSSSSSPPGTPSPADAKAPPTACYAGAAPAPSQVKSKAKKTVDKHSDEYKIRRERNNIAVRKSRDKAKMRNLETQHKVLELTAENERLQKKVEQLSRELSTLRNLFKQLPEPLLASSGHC
Outline: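 HepG2 transiently transfected with multiplexed reporter units under cis-regulatory promoters reporting endogenous C/EBPb activity. After 24 h exposure, reporter mRNA assayed by RT-PCR, fluorescent labelling, HpaI digestion and capillary electrophoresis; bidirectional fitting versus DMSO.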

[3] = ATG_DR4_LXR_CIS: Attagene CIS-FACTORIAL HepG2 Assay for human Liver X Receptor (LXR), DR4 submotif (AID 2282929); conditions: HepG2 Attagene DR4 cis-reporter, mRNA transcription; actives raise or lower the signal
Outline: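 Endogenous factor activity at a DR4 cis-element is read as reporter mRNA in transiently transfected HepG2 cells. Exposure lasts 24 h; transcripts are amplified, fluorescently labelled and sized by capillary electrophoresis, with DMSO as baseline.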

[4] = ATG_AP_1_CIS: Attagene CIS-FACTORIAL HepG2 Assay for human Activator Protein 1 (AP-1) (AID 2282931); conditions: HepG2 Attagene cis-factorial AP-1 reporter mRNA; actives raise or lower the signal
Outline: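 Fluorescence of labelled PCR fragments separated by capillary electrophoresis gives reporter mRNA levels. HepG2 with transfected cis-regulated reporter units, 24 h exposure; DMSO serves as baseline for bidirectional curve fits.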

[5] = ATG_AP_2_CIS: Attagene CIS-FACTORIAL HepG2 Assay for human Activator Protein 2 (AP-2) (AID 2282932); conditions: HepG2 AP-2 cis-reporter, Attagene transcription factor profiling; actives raise or lower the signal
Outline: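 Multiplexed mRNA reporter assay in HepG2: cis-regulated units report endogenous factor activity after 24 h treatment. Fluorescence from capillary electrophoresis of RT-PCR products gives the signal, with DMSO as baseline.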

[6] = ATG_BRE_CIS: Attagene CIS-FACTORIAL HepG2 Assay for human Bone Morphogenetic Protein (BMP) Response Element (BRE) (AID 2282933); conditions: HepG2 BMP response element reporter, Attagene transcription factor profiling; actives raise or lower the signal
Outline: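 HepG2 cells transiently transfected with CIS reporter units (endogenous TF activity, BMP response element), dosed 24 h. Reporter mRNA quantified by RT-PCR, fluorescent labelling and capillary electrophoresis; bidirectional fit vs DMSO baseline.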

[7] = target: Transcription factor E2F1 (Homo sapiens) (UniProt Q01094); assay: ATG_E2F_CIS: Attagene CIS-FACTORIAL HepG2 Assay for human E2F Transcription Factor 1 (AID 2282935); conditions: HepG2 Attagene cis-reporter, E2F reporter RNA transcripts; actives raise or lower the signal
Sequence of Transcription factor E2F1 (Homo sapiens) (Q01094 whole entry, looked up): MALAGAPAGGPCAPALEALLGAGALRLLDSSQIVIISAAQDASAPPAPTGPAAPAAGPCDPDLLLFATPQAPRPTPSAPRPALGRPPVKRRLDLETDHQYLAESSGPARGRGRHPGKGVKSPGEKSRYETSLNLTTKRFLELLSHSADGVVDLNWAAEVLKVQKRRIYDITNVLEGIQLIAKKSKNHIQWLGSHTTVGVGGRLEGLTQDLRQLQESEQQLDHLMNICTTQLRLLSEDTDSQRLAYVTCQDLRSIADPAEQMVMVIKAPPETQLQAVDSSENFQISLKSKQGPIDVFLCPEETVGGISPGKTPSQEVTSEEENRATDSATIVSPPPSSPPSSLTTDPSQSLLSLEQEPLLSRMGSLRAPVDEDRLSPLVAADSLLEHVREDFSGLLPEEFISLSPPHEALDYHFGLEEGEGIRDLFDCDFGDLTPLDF
Outline: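 Measures reporter transcript levels via RT-PCR with capillary electrophoresis detection in HepG2 cells harboring cis-regulated reporter units; 24 h post-dose; bidirectional curve fitting with DMSO as baseline.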

[8] = ATG_E_Box_CIS: Attagene CIS-FACTORIAL HepG2 Assay for human Enhancer Box (E-box) (AID 2282936); conditions: HepG2 E-box cis-reporter transcription, actives raise or lower the signal
Outline: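 First, HepG2 cells receive multiple cis-regulated reporter constructs by transient transfection. Next, chemicals are applied for 24 h. Finally, reporter mRNA is quantified via RT-PCR and capillary electrophoresis, with DMSO as baseline.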

[9] = ATG_M_61_CIS: Attagene CIS-FACTORIAL HepG2 Assay for M61 Transcription Factor (Internal Marker) (AID 2282937); conditions: HepG2 Attagene CIS-FACTORIAL M61 internal marker reporter; actives raise or lower the signal
Outline: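 This endpoint serves as an internal background control within a multiplexed HepG2 cis-reporter panel. Cells are exposed for 24 h; reporter mRNA is amplified, fluorescently labelled and sized by capillary electrophoresis, with DMSO as negative control.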

[10] = ATG_EGR_CIS: Attagene CIS-FACTORIAL HepG2 Assay for human Early Growth Response 1 (EGR1) (AID 2282938); conditions: HepG2 Attagene CIS-FACTORIAL EGR reporter mRNA; actives raise or lower the signal
Outline: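 HepG2, transient MRTU transfection (cis promoters), 24 h compound. RNA → RT (oligo-dT) → PCR → 6-FAM labelling → HpaI cut → CE fluorescence. Bidirectional fit, DMSO baseline.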

[11] = ATG_M_19_CIS: Attagene CIS-FACTORIAL HepG2 Assay for M19 Transcription Factor (Internal Marker) (AID 2282939); conditions: HepG2 Attagene CIS-FACTORIAL M19 internal marker reporter; actives raise or lower the signal
Outline: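 HepG2 cells transiently transfected with cis-regulated multiplexed reporter units, dosed 24 h. Reporter mRNA quantified by RT-PCR and capillary electrophoresis; internal background marker fitted bidirectionally versus DMSO.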

[12] = ATG_ERE_CIS: Attagene CIS-FACTORIAL HepG2 Assay for Estrogen Response Element (ERE) (AID 2282940); conditions: HepG2 ERE cis-reporter, Attagene RNA transcript; actives raise or lower the signal
Outline: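 HepG2 cells transiently transfected with multiplexed cis-element reporter units, measuring endogenous transcription factor activity; ERE reporter mRNA quantified after 24 h exposure by RT-PCR, fluorescent labelling, HpaI digestion and capillary electrophoresis. Bidirectional change versus DMSO.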

[13] = ATG_Ets_CIS: Attagene CIS-FACTORIAL HepG2 Assay for human Erythroblast Transformation Specific (ETS) (AID 2282941); conditions: HepG2 ETS cis-reporter transcription, actives raise or lower the signal
Outline: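 HepG2 cells transiently transfected with cis-promoter reporter transcription units were dosed for 24 h; reporter mRNA was measured by RT-PCR, 6-FAM primer extension, HpaI digestion and capillary electrophoresis, with bidirectional fitting against DMSO baseline.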

[14] = target: Hepatocyte nuclear factor 3-beta (Homo sapiens) (UniProt Q9Y261); assay: ATG_FoxA2_CIS: Attagene CIS-FACTORIAL HepG2 Assay for human Forkhead box A2 (FOXA2) (AID 2282942); conditions: HepG2 cis-reporter transcription factor activity, 24 h; actives raise or lower the signal
Sequence of Hepatocyte nuclear factor 3-beta (Homo sapiens) (Q9Y261 whole entry, looked up): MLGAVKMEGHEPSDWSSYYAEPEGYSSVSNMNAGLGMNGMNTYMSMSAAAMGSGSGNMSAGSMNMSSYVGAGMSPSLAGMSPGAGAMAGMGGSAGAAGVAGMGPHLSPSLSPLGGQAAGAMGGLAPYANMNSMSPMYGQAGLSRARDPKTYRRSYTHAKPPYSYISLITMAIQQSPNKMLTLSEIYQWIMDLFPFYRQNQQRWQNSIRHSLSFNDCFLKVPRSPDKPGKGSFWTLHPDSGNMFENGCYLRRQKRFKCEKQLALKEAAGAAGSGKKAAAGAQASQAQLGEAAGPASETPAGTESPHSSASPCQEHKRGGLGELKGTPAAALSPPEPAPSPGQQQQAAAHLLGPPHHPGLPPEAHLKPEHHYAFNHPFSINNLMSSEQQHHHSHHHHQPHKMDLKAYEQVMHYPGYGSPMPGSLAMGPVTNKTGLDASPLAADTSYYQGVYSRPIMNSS
Outline: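 Cells: HepG2, transient multiplex reporter transfection. Exposure 24 h. Detection: reporter-specific RT-PCR, fluorescent labelling, restriction digest, capillary electrophoresis. Analysis: bidirectional curve fit, DMSO as negative control.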

[15] = ATG_FoxO_CIS: Attagene CIS-FACTORIAL HepG2 Assay for human Forkhead box O (FoxO) (AID 2282943); conditions: HepG2 Attagene cis-reporter, FoxO element, mRNA; actives raise or lower the signal
Outline: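 HepG2 cells transiently transfected with cis-element-driven reporter units report endogenous FoxO activity. After 24 h chemical exposure, reporter mRNA quantified by RT-PCR, fluorescent labeling, HpaI digestion and capillary electrophoresis; bidirectional fit versus DMSO.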

[16] = ATG_GATA_CIS: Attagene CIS-FACTORIAL HepG2 Assay for human GATA Binding Protein (AID 2282944); conditions: HepG2 GATA cis-element reporter, Attagene multiplex mRNA; actives raise or lower the signal
Outline: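 HepG2 cells transiently transfected with multiplexed cis-element reporter units measure endogenous GATA activity; after 24 h compound exposure, reporter mRNA quantified by RT-PCR and capillary electrophoresis. Changes fitted in both directions vs DMSO.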

[17] = target: Aryl hydrocarbon receptor (Homo sapiens) (UniProt P35869); assay: ATG_Ahr_CIS: Attagene CIS-FACTORIAL HepG2 Assay for human Aryl Hydrocarbon Receptor (Ahr) (AID 2282930); conditions: HepG2 AhR cis-factorial reporter transcription; actives raise or lower the signal
Sequence of Aryl hydrocarbon receptor (Homo sapiens) (P35869 whole entry, looked up): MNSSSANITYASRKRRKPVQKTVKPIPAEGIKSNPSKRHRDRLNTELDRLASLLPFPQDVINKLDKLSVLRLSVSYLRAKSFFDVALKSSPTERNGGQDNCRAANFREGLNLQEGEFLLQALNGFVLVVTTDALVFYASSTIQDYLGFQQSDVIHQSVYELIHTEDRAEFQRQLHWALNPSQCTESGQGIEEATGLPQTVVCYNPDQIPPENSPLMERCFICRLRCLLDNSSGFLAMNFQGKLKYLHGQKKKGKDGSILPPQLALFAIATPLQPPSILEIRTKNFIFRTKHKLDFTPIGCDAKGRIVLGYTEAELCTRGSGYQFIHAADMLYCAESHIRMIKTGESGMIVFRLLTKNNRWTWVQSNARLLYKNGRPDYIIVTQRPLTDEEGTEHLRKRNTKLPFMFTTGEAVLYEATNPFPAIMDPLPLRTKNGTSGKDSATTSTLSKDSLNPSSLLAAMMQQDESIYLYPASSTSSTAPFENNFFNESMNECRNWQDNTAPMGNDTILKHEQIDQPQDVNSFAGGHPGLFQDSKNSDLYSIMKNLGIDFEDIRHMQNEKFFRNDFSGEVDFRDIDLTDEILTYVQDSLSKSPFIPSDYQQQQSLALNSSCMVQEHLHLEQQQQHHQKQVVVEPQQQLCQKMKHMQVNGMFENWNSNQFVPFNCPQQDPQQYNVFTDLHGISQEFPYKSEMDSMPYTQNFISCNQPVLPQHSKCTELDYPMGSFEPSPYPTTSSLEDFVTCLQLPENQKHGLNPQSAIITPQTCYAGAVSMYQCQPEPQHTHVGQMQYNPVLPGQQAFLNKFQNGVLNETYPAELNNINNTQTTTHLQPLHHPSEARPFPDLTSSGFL
Outline: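 HepG2 cells transiently transfected with cis-element-driven multiplexed reporter units; endogenous AhR activity read as reporter mRNA 24 h after dosing, via RT-PCR, 6-FAM labelling, HpaI digestion and capillary electrophoresis. Bidirectional fit relative to DMSO.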

Measured: AC50

C=C/C(C)=C/C/C=C(\C)CCC=C(C)C
active: [4] 125 µM | [12] 56.8 µM
not listed: [17]
inactive: all other assays above

CC1=C(C=O)C(C)(C)CCC1
not listed: [9] | [13]
inactive: all other assays above

CCC(C)(CCCC(C)C)OC(C)=O (stereo not drawn)
active: [17] 71.4 µM
not listed: [6]
inactive: all other assays above

CC(C)(C)C1CCC(O)CC1 (stereo not drawn)
active: [12] 32.8 µM
not listed: [17]
inactive: all other assays above

CCCO[Si](OCCC)(OCCC)OCCC
not listed: [7] | [17]
inactive: all other assays above
